# Assay results from PubChem BioAssay AID1159580 (chemical genetic matrix, 2015).
# Where “and” joins values, the source holds several entries; their conditions need not be identical. Equal values may be shown once. The whole screen tested about 5,500 compounds, of which about 2,000 (36%) were called active. Inconclusive results (about 18%) are left out. Rule as the data show it: active = normalized growth mostly below about 0.91 (no sharp cut-off); inconclusive = no clear call, values can overlap the other calls; inactive = mostly above about 0.92. This is one part of the list. Where a structure was tested more than once in an assay, its records may differ in their call.
# Test: chemical genetic growth profiling, strain panel (AID 1159580);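 also: tested at 20 µM; growth read once vehicle control cultures reached saturation at 30 °C; 1 = growth at the plate median or of vehicle wells; lower values mean less growth of the strain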
# Settings: S. cerevisiae deletion strains, growth OD
smiles,measurement,setting,value
CCN(CC)CCCC(C)Nc1c2ccc(Cl)cc2nc2ccc(OC)cc12 (stereo unspecified),normalized growth,"locus YAL013W, strain DEP1, stronger effect = lower value",0.992 (inactive)
same,normalized growth,"locus YAL021C, strain ccr4, stronger effect = lower value",0.906 (active)
same,normalized growth,"locus YAL026C, strain drs2, stronger effect = lower value",0.994 (inactive)
same,normalized growth,"locus YAL030W, strain snc1, stronger effect = lower value",1.02 (inactive)
same,normalized growth,"locus YAL040C, strain CLN3, stronger effect = lower value",0.972 (inactive)
same,normalized growth,"locus YBL061C, strain skt5, stronger effect = lower value",1.03 (inactive)
same,normalized growth,"locus YBR009C, strain hhf1, stronger effect = lower value",0.894 (active)
same,normalized growth,"locus YBR021W, strain FUR4, stronger effect = lower value",0.89 (inactive)
same,normalized growth,"locus YBR023C, strain chs3, stronger effect = lower value",0.984 (inactive)
same,normalized growth,"locus YBR171W, strain sec66, stronger effect = lower value",1.05 (inactive)
same,normalized growth,"locus YBR229C, strain ROT2, stronger effect = lower value",0.87 (active)
same,normalized growth,"locus YBR231C, strain swc5, stronger effect = lower value",0.978 (inactive)
same,normalized growth,"locus YBR279W, strain paf1, stronger effect = lower value",0.966 (inactive)
same,normalized growth,"locus YCL011C, strain gbp2, stronger effect = lower value",0.965 (inactive)
same,normalized growth,"locus YCL016C, strain dcc1, stronger effect = lower value",0.844 (active)
same,normalized growth,"locus YCL029C, strain bik1, stronger effect = lower value",0.479 (active)
same,normalized growth,"locus YCL061C, strain MRC1 (second series), stronger effect = lower value",0.917 (active)
same,normalized growth,"locus YCL061C, strain MRC1, stronger effect = lower value",1.01 (inactive)
same,normalized growth,"locus YCL069W, strain vba3, stronger effect = lower value",1.01 (inactive)
same,normalized growth,"locus YCR088W, strain abp1, stronger effect = lower value",1.03 (inactive)
same,normalized growth,"locus YDL005C, strain med2, stronger effect = lower value",1.01 (inactive)
same,normalized growth,"locus YDL035C, strain GPR1, stronger effect = lower value",0.627 (active)
same,normalized growth,"locus YDL040C, strain nat1, stronger effect = lower value",1.03 (inactive)
same,normalized growth,"locus YDL074C, strain BRE1, stronger effect = lower value",0.511 (active)
same,normalized growth,"locus YDL101C, strain DUN1, stronger effect = lower value",0.728 (active)
same,normalized growth,"locus YDL134C, strain PPH21, stronger effect = lower value",0.771 (active)
same,normalized growth,"locus YDL185W, strain tfp1, stronger effect = lower value",1.01 (inactive)
same,normalized growth,"locus YDL192W, strain arf1, stronger effect = lower value",0.669 (active)
same,normalized growth,"locus YDR001C, strain nth1, stronger effect = lower value",1.04 (inactive)
same,normalized growth,"locus YDR069C, strain doa4, stronger effect = lower value",0.989 (inactive)
same,normalized growth,"locus YDR101C, strain arx1, stronger effect = lower value",0.413 (active)
same,normalized growth,"locus YDR137W, strain rgp1, stronger effect = lower value",1.04 (inactive)
same,normalized growth,"locus YDR150W, strain NUM1, stronger effect = lower value",0.945 (inactive) and 0.826 (active)
same,normalized growth,"locus YDR159W, strain sac3, stronger effect = lower value",1.08 (inactive)
same,normalized growth,"locus YDR162C, strain NBP2, stronger effect = lower value",0.802 (active)
same,normalized growth,"locus YDR195W, strain ref2",1.06 (inactive)
same,normalized growth,"locus YDR297W, strain sur2, stronger effect = lower value",1 (inactive)
same,normalized growth,"locus YDR318W, strain mcm21, stronger effect = lower value",0.618 (active)
same,normalized growth,"locus YDR334W, strain swr1, stronger effect = lower value",1.02 (inactive)
same,normalized growth,"locus YDR335W, strain msn5, stronger effect = lower value",1.02 (inactive)
same,normalized growth,"locus YDR363W, strain ESC2, stronger effect = lower value",0.715 (active)
same,normalized growth,"locus YDR388W, stronger effect = lower value",0.695 (active)
same,normalized growth,"locus YDR392W, strain spt3, stronger effect = lower value",0.717 (active)
same,normalized growth,"locus YDR502C, strain sam2, stronger effect = lower value",0.708 (active)
same,normalized growth,"locus YEL003W, strain gim4, stronger effect = lower value",1.01 (inactive)
same,normalized growth,"locus YEL037C, strain rad23, stronger effect = lower value",0.992 (inactive)
same,normalized growth,"locus YEL061C, strain CIN8 (second series), stronger effect = lower value",1.03 (inactive)
same,normalized growth,"locus YEL061C, strain CIN8, stronger effect = lower value",0.907 (active)
same,normalized growth,"locus YER002W, strain NOP16, stronger effect = lower value",1 (inactive)
same,normalized growth,"locus YER015W, strain faa2, stronger effect = lower value",1.01 (inactive)
same,normalized growth,"locus YER016W, strain bim1, stronger effect = lower value",1.02 (inactive)
same,normalized growth,"locus YER110C, stronger effect = lower value",0.908 (inactive)
same,normalized growth,"locus YER111C, strain swi4, stronger effect = lower value",1.02 (inactive)
same,normalized growth,"locus YER155C, strain BEM2 (second series), stronger effect = lower value",0.943 (inactive)
same,normalized growth,"locus YER155C, strain BEM2, stronger effect = lower value",0.997 (inactive)
same,normalized growth,"locus YER167W, strain BCK2, stronger effect = lower value",0.641 (active)
same,normalized growth,"locus YFR010W, strain ubp6, stronger effect = lower value",0.988 (inactive)
same,normalized growth,"locus YGL078C, strain dbp3, stronger effect = lower value",0.817 (active)
same,normalized growth,"locus YGL086W, strain mad1, stronger effect = lower value",0.74 (active)
same,normalized growth,"locus YGL167C, strain pmr1, stronger effect = lower value",1.03 (inactive)
same,normalized growth,"locus YGL173C, strain kem1, stronger effect = lower value",0.997 (inactive)
same,normalized growth,"locus YGL227W, strain vid30, stronger effect = lower value",1.03 (inactive)
same,normalized growth,"locus YGL240W, strain doc1, stronger effect = lower value",1 (inactive)
same,normalized growth,"locus YGL248W, strain PDE1, stronger effect = lower value",0.735 (active)
same,normalized growth,"locus YGL253W, strain hxk2, stronger effect = lower value",0.975 (inactive)
same,normalized growth,"locus YGR078C, strain PAC10, stronger effect = lower value",0.818 (active)
same,normalized growth,"locus YGR135W, strain pre9, stronger effect = lower value",0.739 (active)
same,normalized growth,"locus YGR229C, strain SMI1, stronger effect = lower value",0.754 (active)
same,normalized growth,"locus YGR252W, strain gcn5, stronger effect = lower value",0.643 (active)
same,normalized growth,"locus YHR013C, strain ard1, stronger effect = lower value",0.844 (active)
same,normalized growth,"locus YHR027C, strain rpn1, stronger effect = lower value",1.03 (inactive)
same,normalized growth,"locus YHR030C, strain SLT2, stronger effect = lower value",0.911 (active) and 0.737 (active)
same,normalized growth,"locus YHR079C, strain IRE1 (second series), stronger effect = lower value",0.49 (active)
same,normalized growth,"locus YHR079C, strain IRE1, stronger effect = lower value",0.761 (active)
same,normalized growth,"locus YHR094C, strain hxt1, stronger effect = lower value",0.796 (active)
same,normalized growth,"locus YHR129C, strain ARP1, stronger effect = lower value",0.809 (active)
same,normalized growth,"locus YHR142W, strain chs7, stronger effect = lower value",0.947 (inactive)
same,normalized growth,"locus YHR200W, strain rpn10, stronger effect = lower value",0.786 (active)
same,normalized growth,"locus YIL066C, strain RNR3, stronger effect = lower value",0.798 (active)
same,normalized growth,"locus YIL073C, strain SPO22, stronger effect = lower value",0.69 (inactive)
same,normalized growth,"locus YIL125W, strain kgd1, stronger effect = lower value",0.899 (active)
same,normalized growth,"locus YIR030C, strain dcg1, stronger effect = lower value",0.768 (active)
same,normalized growth,"locus YJL092W, strain hpr5, stronger effect = lower value",1.02 (inactive)
same,normalized growth,"locus YJL095W, strain BCK1 (second series), stronger effect = lower value",1.03 (inactive)
same,normalized growth,"locus YJL095W, strain BCK1, stronger effect = lower value",0.622 (active) and 0.668 (active)
same,normalized growth,"locus YJL115W, strain asf1, stronger effect = lower value",1.03 (inactive)
same,normalized growth,"locus YJL129C, strain trk1, stronger effect = lower value",1.02 (inactive)
same,normalized growth,"locus YJL134W, strain LCB3, stronger effect = lower value",1.01 (inactive)
same,normalized growth,"locus YJL154C, strain vps35, stronger effect = lower value",1.04 (inactive)
same,normalized growth,"locus YJL164C, strain tpk1, stronger effect = lower value",0.911 (active)
same,normalized growth,"locus YJL166W, strain qcr8, stronger effect = lower value",0.942 (inactive)
same,normalized growth,"locus YJL168C, strain set2, stronger effect = lower value",1.02 (inactive)
same,normalized growth,"locus YJL187C, strain SWE1 (second series), stronger effect = lower value",0.453 (active)
same,normalized growth,"locus YJL187C, strain SWE1, stronger effect = lower value",1.01 (inactive)
same,normalized growth,"locus YJR043C, strain POL32, stronger effect = lower value",0.79 (active)
same,normalized growth,"locus YJR066W, strain TOR1, stronger effect = lower value",0.558 (active)
